The panel holds about 79,000 compounds, 15% with a hit somewhere; the sample as a whole holds those more often. The source made the active and inactive calls. Cut-off read from the data, not from the text of the source: active = growth inhibition above about 70%; inactive = the rest.
Assay: NCI Yeast Anticancer Drug Screen. Data for the rad50 strain (AID 155);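 note: 0% = growth of vehicle-only cultures of the same strain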
Conditions: S. cerevisiae rad50 strain growth inhibition; at 50.0 µM; stronger effect = higher value
Method in brief: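 Relative growth inhibition (compound vs vehicle) was measured in yeast with a defined repair-gene alteration.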
For `C[C@]12CC[C@@H]3c4ccc(OCCCO)c([N+](=O)[O-])c4CC[C@H]3[C@@H]1CCC2=O`, the growth inhibition was 16.3% (inactive). In the case of `C=CC1CNCCC1CC(=O)OCC` (configuration not stated), the growth inhibition was -16.6% (inactive). For `NC1=NS(=O)(=O)Nc2nc(-c3ccccc3)c(-c3ccccc3)nc21`, the growth inhibition was -24.6% (inactive). In the case of `COC(=O)C(/C(=N/N)C(=O)Nc1cccc(O)c1)c1nc2ccccc2[nH]c1=O` (configuration not stated), the growth inhibition was -39.1% (inactive). In the case of `NCCNc1ncnc2ccc(Cl)cc12`, the growth inhibition was -30.9% (inactive). In the case of `Fc1ccc(Cl)c2cccnc12`, the growth inhibition was 2.75% (inactive). In the case of `CC(C)=CC(=O)OC(C)(C)C`, the growth inhibition was 11.4% (inactive). With `CC(=O)Oc1ccccc1C(OC(C)=O)OC(C)=O` the growth inhibition was 31.8% (inactive).

Assay: NCI Yeast Anticancer Drug Screen. Data for the mec2-1 strain (AID 157)
Conditions: S. cerevisiae mec2-1 strain, at 50.0 µM, stronger effect = higher value
Method in brief: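 Test agents were screened against the mec2-1 yeast strain, with defined DNA repair or cell cycle alteration. Growth was scored as inhibition against vehicle-only controls.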
With `CCCCCCCN1C=CCC(S(=O)(=O)N2CCOCC2)=C1` the growth inhibition was -7.75% (inactive). In the case of `COC(=O)C(C)(C)N=CN(C)C`, the growth inhibition was 13.1% (inactive). In the case of `N#CCCOCC(OCCC#N)C(OCCC#N)C(OCCC#N)C(COCCC#N)OCCC#N` (configuration not stated), the growth inhibition was -14.6% (inactive). In the case of `CC(C)CN(CC(=O)Nc1cccc(Cl)c1)CC(C)C`, the growth inhibition was 11.9% (inactive). With `CCCNC(=O)Oc1ccccc1C(N)=O` the growth inhibition was -20.1% (inactive). With `CC(=O)CC(=O)CCCCC(=O)O` the growth inhibition was -11.1% (inactive). With `NC1=NC2(COC(c3ccccc3)(c3ccccc3)c3ccccc3)OC(COC(c3ccccc3)(c3ccccc3)c3ccccc3)C(O)C2O1` (configuration not stated) the growth inhibition was -5.4% (inactive). With `O=NNc1nc2ncccc2cc1-c1ccccc1Cl` the growth inhibition was -6.05% (inactive). In the case of `CC(C)=CCC1=C(O)[C@@](O)(CC=C(C)C)C(=O)C(C(=O)CC(C)C)=C1O`, the growth inhibition was 7.95% (inactive).

From PubChem BioAssay (NCI)
